A selection: hits, their analogues and other compounds. The true share with any hit is near 3.6%.
LGR2 inh – Drosophila LGR2 receptor signaling inhibition | HEK293 LGR2, CRE-luciferase, bursicon-stimulated, 4 h | inhibition, % at 9.99 µM | actives 0.35% (n = 380,000);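 active = drop in luminescence signal, shown as inhibition above about 50% in the replicate tests, limit read from the data, passing the limit was not always enough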;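 also: agonist challenge used bursicon conditioned medium at about half maximal strength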
Mdm2-MdmX inh – human Mdm2/MdmX binding inhibition. SaOS-2 split-luciferase Mdm2/MdmX complementation, luminescence. inhibition, % at 8 µM. actives 3% (n = 330,000). AID 485346;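 active = inhibition of at least 50% at 8 µM in the primary screen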
Target sequence (O15151 whole entry, looked up): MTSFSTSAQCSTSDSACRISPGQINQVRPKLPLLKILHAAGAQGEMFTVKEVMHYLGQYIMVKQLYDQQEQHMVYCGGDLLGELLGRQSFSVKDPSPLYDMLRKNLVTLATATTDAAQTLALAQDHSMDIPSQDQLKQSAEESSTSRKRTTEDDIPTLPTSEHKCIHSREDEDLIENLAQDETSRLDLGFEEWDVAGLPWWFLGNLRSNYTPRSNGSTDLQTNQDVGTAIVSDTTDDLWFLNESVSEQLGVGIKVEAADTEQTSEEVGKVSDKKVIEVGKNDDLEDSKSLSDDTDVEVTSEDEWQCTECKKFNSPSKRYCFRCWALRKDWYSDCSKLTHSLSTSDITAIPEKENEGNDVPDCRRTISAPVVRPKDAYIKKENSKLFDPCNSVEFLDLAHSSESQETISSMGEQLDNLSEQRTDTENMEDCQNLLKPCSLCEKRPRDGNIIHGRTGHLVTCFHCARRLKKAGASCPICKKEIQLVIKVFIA
Target sequence (Q00987 whole entry, looked up): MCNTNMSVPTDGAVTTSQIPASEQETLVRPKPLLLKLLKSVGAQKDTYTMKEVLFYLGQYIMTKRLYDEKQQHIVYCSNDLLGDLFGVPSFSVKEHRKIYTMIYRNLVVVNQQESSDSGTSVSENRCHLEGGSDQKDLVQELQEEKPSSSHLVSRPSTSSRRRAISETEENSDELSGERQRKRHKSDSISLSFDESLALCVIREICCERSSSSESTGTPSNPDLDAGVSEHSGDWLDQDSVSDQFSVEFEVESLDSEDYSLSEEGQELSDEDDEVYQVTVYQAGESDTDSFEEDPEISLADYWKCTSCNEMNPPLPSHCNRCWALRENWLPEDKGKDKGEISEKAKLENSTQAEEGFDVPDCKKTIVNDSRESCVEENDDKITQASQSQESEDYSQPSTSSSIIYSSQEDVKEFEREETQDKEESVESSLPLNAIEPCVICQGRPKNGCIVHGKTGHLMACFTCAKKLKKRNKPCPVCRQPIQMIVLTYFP
KKLEB cytotox – reduces viability of KKLEB cystic fibrosis airway cells. actives 0.36% (n = 360,000). KKLEB CF airway cells viability, ATPlite luminescence, overnight; active compounds read low; cells stimulated with P. aeruginosa culture filtrate. activity change (cytotoxicity), % at 5 µM. AID 602141;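 active = corrected activity change at or below -50% at 5 µM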
HSP90 inh – HSP90 refolding inhibition in rabbit reticulocyte lysate | inhibition, % at 5.6 µM | actives 0.91% (n = 290,000) | luciferase refolding luminescence, 3 h;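 active = inhibition above the screen-wide mean plus 3 SD, computed separately per campaign, cut at about 16% in these data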;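 also: inhibitors lower the luminescence because luciferase stays unfolded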
Peg3 prom inh – reduces Peg3 promoter-driven luciferase expression in HeLa. HeLa PEG-Prom luciferase reporter, luminescence, overnight. inhibition, % at 20 µM. actives 1.7% (n = 360,000);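 active = inhibition of at least 50% at 20 µM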
CF NFkB block – blocks PAF-induced NF-kB reporter in cystic fibrosis cells; KKLEB NF-kB-GFP reporter, GFP fluorescence overnight; inhibition, % at 5 µM; actives 0.86% (n = 360,000);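 active = at least 50% inhibition at 5 µM, scaled per plate between neutral and stimulator controls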;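 also: PAF is a Pseudomonas aeruginosa culture filtrate used as stimulus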
Mdm2-MdmX conf – confirmation of human Mdm2/MdmX interaction inhibitors; shares compounds with Mdm2-MdmX inh; Mdm2-MdmX binding, luminescent assay; inhibition, % at 8 µM; actives 55% (n = 10,000); AID 489028; in the data active = inhibition above about 40%
Full FLuc ctr – counter-screen for Mdm2/MdmX inhibitors: full-length luciferase; SaOS-2 full-length luciferase counterscreen, luminescence; inhibition, % at 8 µM; actives 77% (n = 6,200); shares compounds with Mdm2-MdmX inh; AID 504607;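 active = mean inhibition at 8 µM reaching about 37%, which flags the compound as non-specific, limit read from the data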;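 also: p53-null SaOS-2 cells with luciferase driven by a doxycycline-inducible promoter; compound on cells about two nights before reading with doxycycline added after day one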
Large screens that a line does not name were inactive (follow-up assays come after a bar, where shown).

Cc1cc(NCCOCCO)n2ncc(-c3ccc(Cl)cc3)c2n1	Mdm2-MdmX inh 61.2 (no result: LGR2 inh) | Mdm2-MdmX conf 53.5 | Full FLuc ctr 58.7
CCOC(=O)N1CCc2c(sc(NC(C)=O)c2C(N)=O)C1	none
O=C(CSc1nnc(-c2cccs2)n1-c1ccccc1)Nc1ccccc1	Mdm2-MdmX inh 69 (no result: LGR2 inh) | Mdm2-MdmX conf inactive
CCOC(=O)N1CCc2c(sc(NC(=O)c3ccc(Cl)s3)c2C(N)=O)C1	Mdm2-MdmX inh 54.9 (no result: LGR2 inh, KKLEB cytotox, Peg3 prom inh, CF NFkB block) | Mdm2-MdmX conf inactive
COCC(=O)N1CC[C@@H]2[C@H]1c1cc(-c3cccc(OC)c3)ccc1N(C)[C@@H]2CO	none (no result: Mdm2-MdmX inh, KKLEB cytotox, HSP90 inh, Peg3 prom inh, CF NFkB block)
Cc1ccc(NC(=S)NCCC(c2ccccc2)c2ccccc2)c(C)c1	Mdm2-MdmX inh 61 (no result: LGR2 inh) | Mdm2-MdmX conf inactive
CCN(CC)CCOC(=O)c1ccc(NC(=O)CCCN2C(=O)/C(=C/c3cccs3)SC2=S)cc1	Mdm2-MdmX inh 59.3 | Mdm2-MdmX conf inactive
CCN(CC)CCCN=C1N[C@@H](c2cccc(C(F)(F)F)c2)C(C(=O)OC)=C(C)N1CC	Mdm2-MdmX inh 99.6, Peg3 prom inh 51.3 (no result: HSP90 inh) | Mdm2-MdmX conf 74.5 | Full FLuc ctr inactive
COc1cc(CNCCO)cc(Br)c1OCc1ccccc1Cl	Mdm2-MdmX inh 57 (no result: LGR2 inh) | Mdm2-MdmX conf inactive
O=C1/C(=C/c2ccccc2Cl)SC(=S)N1CCC(=O)N1CCCCC1CCO (stereo unspecified)	Mdm2-MdmX inh 52.8, Peg3 prom inh 54.7 | Mdm2-MdmX conf inactive
Cc1c(/C=N/NC(=O)c2cccs2)c2ccccc2n1Cc1ccccc1Cl	Mdm2-MdmX inh 72 | Mdm2-MdmX conf 65 | Full FLuc ctr 90
O=C(CSc1ccc2c(c1)OCCO2)Nc1ccc(Br)cn1	Mdm2-MdmX inh 64 | Mdm2-MdmX conf inactive
Cc1cc(C(=O)N/N=C/c2ccc(OC(=O)c3ccccc3Br)cc2)n[nH]1	none
COc1cc(C(=O)NNC(=O)c2ccc3ccccc3n2)cc(OC)c1OC	none (no result: HSP90 inh)
CO[C@H]1CN(C)C(=O)c2cc(NS(=O)(=O)c3cn(C)cn3)ccc2OC[C@@H](C)N(CC2CC2)C[C@@H]1C	none (no result: Mdm2-MdmX inh, KKLEB cytotox, HSP90 inh, Peg3 prom inh, CF NFkB block)
Cc1cc(N2CCCC2)nc2ccc(NC(=S)NCCCN3CCC(C)CC3)cc12	Mdm2-MdmX inh 100, Peg3 prom inh 98 | Mdm2-MdmX conf inactive | Full FLuc ctr 49
COc1cccc(C(=O)N/N=C(/c2ccccc2)c2ccccn2)c1	Mdm2-MdmX inh 84, Peg3 prom inh 86 (no result: LGR2 inh) | Mdm2-MdmX conf 79 | Full FLuc ctr 39
Cc1cccc(COCC(Cc2ccccc2)N2CCN(C(=O)c3ccc(C(F)(F)F)cc3)CCC2=O)c1 (stereo unspecified)	Mdm2-MdmX inh 57.4 (no result: LGR2 inh) | Mdm2-MdmX conf inactive
Cc1nc(N2CCNCC2)c2c3c(sc2n1)CCCC3	none (no result: LGR2 inh)
COC(=O)c1cc(NC(=O)Nc2ccccc2)ccc1Cl	none
C=CC(=O)Nc1ccc(Nc2nc(NC3CCC(N(C)C)CC3)nc3c2ncn3C(C)C)cc1 (stereo unspecified)	Mdm2-MdmX inh 96, KKLEB cytotox -74, Peg3 prom inh 107, CF NFkB block 94 (no result: LGR2 inh, HSP90 inh) | Mdm2-MdmX conf 100 | Full FLuc ctr 52
O=[N+]([O-])c1cc(C(F)(F)F)ccc1NCCNC(=S)Nc1ccc(Cl)cc1	Mdm2-MdmX inh 89 | Mdm2-MdmX conf inactive
CC(C)NC(=O)N(C)C[C@@H]1Oc2ccc(NC(=O)Nc3ccc4c(c3)OCO4)cc2C(=O)N([C@@H](C)CO)C[C@@H]1C	none (no result: Mdm2-MdmX inh, KKLEB cytotox, HSP90 inh, Peg3 prom inh, CF NFkB block)
N=c1c(C(=O)NCc2ccc(F)cc2)cc2c(=O)n3ccccc3nc2n1Cc1ccco1	Mdm2-MdmX inh 100 (no result: LGR2 inh) | Mdm2-MdmX conf 61 | Full FLuc ctr inactive
COc1cc(OC)nc(Nc2nc(C(N)Cc3ccccc3)cs2)n1 (stereo unspecified)	none (no result: Mdm2-MdmX inh, HSP90 inh)
O=C(Cc1ccccc1)NNC(=O)Nc1cccc(Cl)c1	none (no result: LGR2 inh)
COc1cc(/C=N/Nc2snc(SC)c2C#N)cc(OC)c1OC	Mdm2-MdmX inh 70 (no result: LGR2 inh) | Mdm2-MdmX conf 73 | Full FLuc ctr 43
O=[N+]([O-])c1ccc(NC(=S)NCc2ccc(F)cc2)cc1	Mdm2-MdmX inh 74 | Mdm2-MdmX conf inactive
COc1cc2c(C)nc3c(c(C)nn3-c3ccccc3)c2cc1OC	none
COc1cc(NC(=O)C2=C(N3CCOCC3)/C(=C\c3ccc(Br)cc3)CC2)cc(OC)c1OC	none
O=[N+]([O-])c1c(Nc2ccccc2O)ccc2nonc12	none
Nc1nnnn1/N=C/C(Br)=C/c1ccccc1	Mdm2-MdmX inh 100, KKLEB cytotox -94, Peg3 prom inh 114, CF NFkB block 91 (no result: LGR2 inh) | Mdm2-MdmX conf 93 | Full FLuc ctr 50
CCn1c(/C=C/c2c(C)n(CC)c3ccccc23)nc2ccccc2c1=O	none (no result: LGR2 inh)
O=C(C1CC1)N1CC2(C1)[C@H](c1ccccc1)[C@@H](CO)N2S(=O)(=O)c1ccccc1	none (no result: Mdm2-MdmX inh, KKLEB cytotox, HSP90 inh, Peg3 prom inh, CF NFkB block)
O=C(Nc1nc(-c2ccccn2)cs1)c1ccccc1-n1cnnn1	Mdm2-MdmX inh 72 | Mdm2-MdmX conf 75 | Full FLuc ctr inactive
COC(=O)c1cc(NC(=O)/C=C/c2ccc3c(c2)OCO3)cc(C(=O)OC)c1	Mdm2-MdmX inh 67 (no result: LGR2 inh) | Mdm2-MdmX conf inactive | Full FLuc ctr 102
O=C1CN(S(=O)(=O)Cc2ccccc2)C[C@@H]2[C@H](c3ccc(C#Cc4cccnc4)cc3)[C@@H](CO)N12	none (no result: Mdm2-MdmX inh, KKLEB cytotox, HSP90 inh, Peg3 prom inh, CF NFkB block)
O=C(c1ccc(F)cc1)N1C[C@@H]2N[C@H](C1)C2c1ccc(-c2ccccc2F)cc1 (stereo partly specified)	none (no result: Mdm2-MdmX inh, KKLEB cytotox, HSP90 inh, Peg3 prom inh, CF NFkB block)
COc1ccc(CN(CCC(c2ccccc2)c2ccc(OC(C)C)cc2)C(=O)CCl)cc1OC (stereo unspecified)	Mdm2-MdmX inh 101, KKLEB cytotox -85, Peg3 prom inh 106, CF NFkB block 81 | Mdm2-MdmX conf 85 | Full FLuc ctr 55
CCn1cc([N+](=O)[O-])c(C(=O)N2N=C(c3cccc4ccccc34)CC2c2ccccc2O)n1 (stereo unspecified)	Mdm2-MdmX inh 52 (no result: LGR2 inh) | Mdm2-MdmX conf 41 | Full FLuc ctr 75
Cc1ccc(NS(=O)(=O)c2cc([N+](=O)[O-])ccc2N/N=C/c2sc(N3CCOCC3)nc2-c2ccccc2)c(C)c1	Mdm2-MdmX inh 86 | Mdm2-MdmX conf inactive
Cc1noc(C)c1S(=O)(=O)N(C)C[C@@H]1Oc2ccc(N(C)C)cc2CC(=O)N([C@H](C)CO)C[C@H]1C	none (no result: Mdm2-MdmX inh, KKLEB cytotox, HSP90 inh, Peg3 prom inh, CF NFkB block)
N#CC1=C(N)NC(=S)C(C(N)=O)C1c1ccccc1F (stereo unspecified)	none
COc1cc(C(=O)NCC(c2cccs2)N2CCOCC2)cc(Br)c1OCc1ccccc1 (stereo unspecified)	Mdm2-MdmX inh 51.1 (no result: HSP90 inh) | Mdm2-MdmX conf 41.9 | Full FLuc ctr 39.4
